Compound activity deposited in PubChem by National Center for Advancing Translational Sciences (NCATS).
12-LOX inh = inhibitors of human 12S-lipoxygenase ALOX12; P18054; purified 12hLO, xylenol orange hydroperoxide absorbance; Potency, µM (highest dose often 108 µM), for the others: top-dose activity change, negative = inhibition, hits mostly inhibitors; actives 1.1% (n = 580,000); also: % is scaled to controls: 0 for no effect and ±100 for the full control effect
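Hydroperoxide product was detected by ferrous iron/xylenol orange as the 573 to 405 nm absorbance ratio. Arachidonic acid at 40 uM (final) was turned over for 30 min at room temperature by 150 nM human 12hLO, pH 7.0 Hepes buffer, after 15 min compound preincubation.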
GLP-1R inv ag = acts as inverse agonist at human GLP-1 receptor; P43220; HEK293 GLP-1R CRE-luciferase, luminescence, 24 h; GLP-1R form is constitutively active; Potency, µM (highest dose often 38.3 µM), for inactives: top-dose activity change, negative = inhibition, usual class: inhibitors; actives 1.6% (n = 410,000); also: % is scaled to controls: 0 for no effect and ±100 for the full control effect; nearly all actives have a fitted effect of over 55% in size
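Constitutively active GLP-1R drives a cAMP-responsive luciferase in stably transfected HEK293 cells; test compounds are added after overnight (12 h) attachment and left 24 hr, and signal loss in luminescence marks inhibition.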
GLP-1R agonist = GLP-1 receptor (human) agonism. HEK293 GLP-1R CRE-luciferase, luminescence, 4-6 h; cells express a hypersensitive GLP-1R form. P43220. actives 0.007% (n = 380,000). Potency, µM (doses to about 45.6 µM), for inactives: at the highest dose activation, hits mostly activators; also: % of control where 0% means no effect
GLS inhibitor = blocks human kidney-isoform glutaminase activity. O94925. GLS enzymatic activity, qHTS titration. Potency, µM (top dose mostly 45.5 µM), without a hit: at the top dose activity change, negative = inhibition, actives largely listed as inhibitors. actives 0.21% (n = 410,000). AID 624170; also: % is scaled to controls: 0 for no effect and ±100 for the full control effect
Target sequence (O94925 whole entry, looked up, canonical isoform): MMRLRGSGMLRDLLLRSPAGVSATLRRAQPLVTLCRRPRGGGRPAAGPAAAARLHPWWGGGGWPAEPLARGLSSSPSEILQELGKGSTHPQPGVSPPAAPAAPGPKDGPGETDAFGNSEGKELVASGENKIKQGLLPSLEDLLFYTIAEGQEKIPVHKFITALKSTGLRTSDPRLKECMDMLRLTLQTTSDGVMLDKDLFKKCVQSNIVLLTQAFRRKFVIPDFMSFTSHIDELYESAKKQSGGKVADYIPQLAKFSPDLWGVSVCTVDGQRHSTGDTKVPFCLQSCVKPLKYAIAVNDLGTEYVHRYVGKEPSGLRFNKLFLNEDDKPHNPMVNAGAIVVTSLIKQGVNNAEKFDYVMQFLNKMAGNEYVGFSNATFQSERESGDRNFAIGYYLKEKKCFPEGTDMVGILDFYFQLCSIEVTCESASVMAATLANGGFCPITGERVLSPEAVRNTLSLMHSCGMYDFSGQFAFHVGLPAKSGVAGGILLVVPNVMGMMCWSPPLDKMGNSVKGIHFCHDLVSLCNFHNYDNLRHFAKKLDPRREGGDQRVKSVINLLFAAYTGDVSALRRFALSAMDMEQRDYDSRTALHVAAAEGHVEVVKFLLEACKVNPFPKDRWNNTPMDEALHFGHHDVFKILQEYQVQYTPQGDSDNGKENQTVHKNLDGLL
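Two-point fluorescence kinetic (t0, 30 min RT) for hKGA; glutamate detected via glutamate oxidase–HRP–Amplex Red. Substrate: 1 mM L-glutamine solution; buffer 45 mM KH2PO4, pH 8.2.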
GRP78 ERSR act = induces the endoplasmic reticulum stress response in human glioma cells | Potency, µM, inactives show at the top dose activation, actives largely listed as activators | AID 602332 | U87-MG GRP78 promoter luciferase reporter, 16 h | actives 0.02% (n = 420,000); also: series mostly up to about 76 µM; % of control where 0% means no effect; nearly all actives have a fitted effect of over 35% in size
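Stably transfected U87-MG glioma cells carrying a GRP78-based luciferase sensor; 16 h compound incubation. Luminescence end-point read 10 min after Bright-Glo addition at room temperature.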
PTHR1 ag = PTHR1 (human) receptor agonism; Q03431; actives 0.075% (n = 410,000); Potency, µM (doses to about 115 µM), without a hit: at the top dose activation, usual class: activators; AID 743266; HEK293 GP2 PTHR1 cells, GloSensor cAMP luminescence, 1 h; also: nearly all actives have a fitted effect of over 55% in size
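HEK-293-derived GP2 cells expressing PTHR1 and a GloSensor cAMP reporter, 3,000/well, plated overnight, given luciferin plus IBMX (each 0.5 mM as added) for 1 h at 37 °C, then compound for 1 h at 37 °C. Luminescence was read after 15 min at room temperature.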
An asterisk follows results filed as active; i = inactive; ? = inconclusive; / = no result shown; [ ] = remark or other dose. Shown are actives, neighbours in structure and some others; about 2.3% of the full set was active somewhere. Calls follow the shape of the dose curve; as a rule, active = well fitted curve in the direction sought with a large enough effect; inconclusive = small, poorly fitted or top-dose-only effect, or another doubt; inactive = no such curve, though single readings can be large; an effect the other way counts as inactive or inconclusive. Potency is read from the fitted curve at half-maximal effect.

SMILES	12-LOX inh	GLP-1R inv ag	GLP-1R agonist	GLS inhibitor	GRP78 ERSR act	PTHR1 ag
S=C(NCCc1ccccc1)NCC(c1ccco1)N1CCCCC1 (configuration not stated)	?	7.1µM*	23%	-1%	1%	i
COc1cccc(-c2cc(C(F)(F)F)nc(NCCc3ccccc3)n2)c1	-15%	?	1%	-1%	-1%	-7%
CC(=O)Nc1ccc(NC(=O)COC(=O)c2cc(=O)[nH]c3ccccc23)cc1	4%	/	/	/	/	/
CCOc1ccccc1CNS(=O)(=O)c1ccc2c(c1)oc(=O)n2C	4µM*	0%	-8%	9%	-1%	-23%
O=S1(=O)CCS(=O)(=O)C1c1ccccc1	0%	11µM*	-9%	-10%	-3%	3%
CCSc1nc2c([nH]c3ccccc32)c(=O)n1-c1cccc(OC)c1	?	?	7%	-11%	4%	-9%
COc1ccc([C@H]2N[C@]3(CCCN(Cc4ccc(F)cc4)C3=O)[C@H]3C(=O)N(Cc4ccccc4)C(=O)[C@@H]23)cc1	35µM*	-10%	1%	10%	-6%	-43%
O=C(c1cc(C2CC2)nn1-c1ccccc1)N1CCN(Cc2ccc(Cl)cc2)CC1	-18%	?	-2%	1%	-3%	-84%
COc1ccc(C(=O)N2CCN(c3ccc(NC(=O)c4cccs4)cc3)CC2)cc1	64%	-2%	-3%	30%	-2%	-10%
O=C1CCN(S(=O)(=O)c2ccc3c(c2)CCC3)CCCC(C(=O)NCc2ccncc2)CCN1 (configuration not stated)	4%	/	/	/	/	/
CC1(C)CC(NS(=O)(=O)c2ccc3ccccc3c2)CC(C)(C)N1	-5%	11µM*	4%	0%	-4%	21%
Nc1nc(-c2ccc(Br)cc2)cs1	45µM*	?	2%	26%	7%	i
O=C(CSc1ccc2nnc(-c3cccc(F)c3)n2n1)NCC1CCCO1 (configuration not stated)	3.5µM*	-16%	-12%	-16%	-4%	i
Cc1cc(Nc2ccc(Cl)cc2)nc(NCc2ccccc2)n1	?	11µM*	?	1%	-15%	-21%
CC(O)CNc1nc2c(c(=O)n(Cc3ccccc3)c(=O)n2C)n1Cc1ccccc1 (configuration not stated)	20%	/	/	/	/	/
CCOC(=O)/C(=N\Nc1cc(Cl)ccc1Cl)N1CC(C)OC(C)C1 (configuration not stated)	-11%	1%	3%	20%	-3%	i
COC(=O)C1=C/C=C\CN(C(c2ccccc2)c2ccccc2)/C=C\1C(=O)OC	?	10µM*	1%	-1%	-2%	-16%
O=C(NCCN1CCC(n2c(=O)[nH]c3ccccc32)CC1)c1cccc(F)c1	45µM*	-17%	-5%	-17%	/	-14%
Cc1cc(Nc2ccccc2)nc(NCc2ccccc2)n1	?	8.9µM*	15%	1%	-9%	i
O=C(CCc1cccnc1)NCC1CC1	-23%	/	/	/	/	/
COc1ccc2cc(CNc3ccc(C)cc3)c(=O)n(CC(=O)Nc3ccc(C)cc3Cl)c2c1	123%	8%	0%	13µM*	-4%	i
CCOC(=O)c1c(-c2ccccc2)oc2ccc(OCC)cc12	-10%	10µM*	32%	-1%	-2%	i
Cc1oc(-c2cccs2)nc1CC(=O)Nc1cc(F)ccc1F	-12%	/	/	/	/	/
O=C(Nc1ccc(Cl)cc1)c1ccc2c(c1)CCC2	-4%	/	/	/	/	/
COCCn1c(SC(C)c2ccc(F)cc2)nnc1-c1ccncc1 (configuration not stated)	-2%	/	/	/	/	/
SMILES	12-LOX inh	GLP-1R inv ag	GLP-1R agonist	GLS inhibitor	GRP78 ERSR act	PTHR1 ag
COc1cccc(-c2noc(-c3ccc(Br)cc3)n2)c1	-4%	/	/	/	/	/
COc1cccc(CNC(=O)c2cccc(S(=O)(=O)N3CCN(C)CC3)c2)c1	40µM*	-7%	3%	1%	-6%	-23%
Cc1c(-c2ccnc3cc(C(=O)O)nn23)cnn1C	?	5%	-2%	7.9µM*	-4%	-18%
CCN(C(=O)C(C)N(C)CC(=O)Nc1cccc(F)c1)C1CCCCC1 (configuration not stated)	-16%	/	/	/	/	/
Cn1c(COc2cc(Cl)ccc2Cl)n[nH]c1=S	50µM*	/	/	/	/	/
O=C(c1ccccc1)c1sc(N2CCOCC2)nc1-c1ccccc1	-11%	?	?	1%	-2%	-5%
CCC(=O)OCOc1ccc(/C=C2/CCC(CN(C)C)C2=O)cc1 (configuration not stated)	35µM*	?	-8%	?	-14%	-80%
Cn1cc(CN2C[C@@H](F)[C@@H](OCc3nc4ncccc4[nH]3)C2)c2ccccc21	2%[176 µM]	/	/	/	/	/
Cc1ccc(Nc2nc(N)nc(CCl)n2)cc1	356%	?	17%	6%	1%	-16%
Cc1ccc(C(C)C)c(OCCCCN2CCNCC2)c1	?	2.2µM*	-6%	-7%	-3%	-4%
O=C(NCC(=O)N(Cc1ccco1)C1(C(=O)NC2CCCCC2)CCCCC1)c1ccccc1	20%	/	/	/	/	/
C=CCSc1nc2ccccc2c(=O)n1C1CCOC(C)(C)C1 (configuration not stated)	12%	10µM*	12%	0%	-2%	-26%
COC(=O)C1=C(C)N(C)C(=O)N(C)C1c1ccccc1F (configuration not stated)	-11%	/	/	/	/	/
N#CC1=C(N)OC2=C(CCc3ccccc32)C1c1ccccc1 (configuration not stated)	-26%	1.3µM*	14%	53%	-2%	i
CCN(CC)c1ccc(/C=N/NC(=O)c2ccoc2C)c(O)c1	4%	3.5µM*	-3%	-3%	-9%	i
CN(C)c1nc(NCc2ccccc2)nc(N/N=C/c2ccc(Br)cc2)n1	13%	-4%	4%	-1%	-4%	i
O=C(Nc1cc(Br)ccc1O)c1cc(-c2ccco2)on1	28µM*	-8%	-1%	-11%	2%	i
NC1CCN(C(=O)C2CCCN(c3nc(-c4ccccc4)nc4c3CCC4)C2)CC1 (configuration not stated)	50%	/	/	/	/	/
